Of roughly 7,900 targets only a part is listed; those with a hit were picked by preference. About 0.6% of all pairs of compound and target were hits.
compound: CCCS(=O)(=O)Nc1ccc(F)c(C(=O)c2c[nH]c3ncc(-c4ccc(Cl)cc4)cc23)c1F [vemurafenib]; test: log2 fold change, soluble protein after heating vs DMSO (PISA); higher = thermal stabilisation; K562 cells, 10 uM, 30 min; active = over 0.2 and 3.5 SD of the protein, either way, in both replicates (recomputed)
In short: (§1)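 Values are thermal stability changes relative to control samples and are taken from duplicates. They are stated as log2 fold changes. Before quantification by TMTpro 16plex LC-MS/MS with equalised channel sums, K562 cells at 2×10^6 cells/mL were treated with 10 μM compound for 30 min, heated in aliquots for 3 min across 48°C-58°C, pooled, extracted in PBS with 0.5% NP-40 at 4°C, and centrifuged at 21,000xg for 90 min to give the soluble supernatant.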

UniProt Q9P2H3, sequence (Q9P2H3 whole entry, looked up): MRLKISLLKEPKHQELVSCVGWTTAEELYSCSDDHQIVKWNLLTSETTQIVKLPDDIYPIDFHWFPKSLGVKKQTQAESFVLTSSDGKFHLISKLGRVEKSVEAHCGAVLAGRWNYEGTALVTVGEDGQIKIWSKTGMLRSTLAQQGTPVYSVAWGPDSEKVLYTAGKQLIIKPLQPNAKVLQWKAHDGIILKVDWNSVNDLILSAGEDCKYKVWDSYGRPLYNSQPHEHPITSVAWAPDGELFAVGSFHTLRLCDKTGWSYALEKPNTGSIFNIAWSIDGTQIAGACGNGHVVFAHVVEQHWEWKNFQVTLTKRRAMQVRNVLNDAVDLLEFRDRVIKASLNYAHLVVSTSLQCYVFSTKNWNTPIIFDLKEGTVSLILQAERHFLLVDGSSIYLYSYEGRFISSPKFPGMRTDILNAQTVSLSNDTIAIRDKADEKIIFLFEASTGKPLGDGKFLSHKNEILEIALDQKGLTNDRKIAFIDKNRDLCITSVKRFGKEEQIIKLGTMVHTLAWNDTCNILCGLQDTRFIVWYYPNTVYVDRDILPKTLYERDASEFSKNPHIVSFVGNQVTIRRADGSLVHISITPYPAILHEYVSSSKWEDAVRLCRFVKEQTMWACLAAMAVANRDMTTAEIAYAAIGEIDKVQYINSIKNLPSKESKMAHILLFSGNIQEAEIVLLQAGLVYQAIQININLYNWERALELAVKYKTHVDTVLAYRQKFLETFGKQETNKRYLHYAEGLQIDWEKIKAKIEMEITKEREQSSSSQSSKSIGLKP
UniProt Q10471, sequence (Q10471 whole entry, looked up): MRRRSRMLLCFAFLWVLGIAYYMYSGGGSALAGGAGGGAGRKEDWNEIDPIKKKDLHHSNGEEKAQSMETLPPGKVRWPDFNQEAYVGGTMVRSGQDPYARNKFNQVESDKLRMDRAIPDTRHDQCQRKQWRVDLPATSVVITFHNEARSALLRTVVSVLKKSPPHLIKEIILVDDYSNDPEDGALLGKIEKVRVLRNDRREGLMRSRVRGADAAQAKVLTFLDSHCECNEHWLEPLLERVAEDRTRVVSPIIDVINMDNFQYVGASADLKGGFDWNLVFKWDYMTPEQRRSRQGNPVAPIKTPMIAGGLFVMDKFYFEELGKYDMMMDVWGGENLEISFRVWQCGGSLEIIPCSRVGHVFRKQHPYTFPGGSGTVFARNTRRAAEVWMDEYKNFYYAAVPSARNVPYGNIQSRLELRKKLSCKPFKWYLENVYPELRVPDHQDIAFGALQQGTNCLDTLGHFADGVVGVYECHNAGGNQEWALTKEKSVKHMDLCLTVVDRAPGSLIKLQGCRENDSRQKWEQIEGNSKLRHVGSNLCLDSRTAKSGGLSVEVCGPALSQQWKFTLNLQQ
UniProt P15104, sequence (P15104 whole entry, looked up): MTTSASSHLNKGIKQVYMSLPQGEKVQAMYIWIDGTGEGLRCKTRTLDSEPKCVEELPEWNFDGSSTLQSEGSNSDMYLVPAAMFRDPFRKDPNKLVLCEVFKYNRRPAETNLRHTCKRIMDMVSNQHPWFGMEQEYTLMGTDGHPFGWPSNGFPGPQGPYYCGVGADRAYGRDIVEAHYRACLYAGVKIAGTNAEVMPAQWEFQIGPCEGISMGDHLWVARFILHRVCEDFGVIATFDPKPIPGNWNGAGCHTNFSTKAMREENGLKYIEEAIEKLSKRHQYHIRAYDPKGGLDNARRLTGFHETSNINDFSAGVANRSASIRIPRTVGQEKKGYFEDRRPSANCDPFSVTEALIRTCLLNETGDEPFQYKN
UniProt Q5JWF2, sequence (Q5JWF2 whole entry, looked up): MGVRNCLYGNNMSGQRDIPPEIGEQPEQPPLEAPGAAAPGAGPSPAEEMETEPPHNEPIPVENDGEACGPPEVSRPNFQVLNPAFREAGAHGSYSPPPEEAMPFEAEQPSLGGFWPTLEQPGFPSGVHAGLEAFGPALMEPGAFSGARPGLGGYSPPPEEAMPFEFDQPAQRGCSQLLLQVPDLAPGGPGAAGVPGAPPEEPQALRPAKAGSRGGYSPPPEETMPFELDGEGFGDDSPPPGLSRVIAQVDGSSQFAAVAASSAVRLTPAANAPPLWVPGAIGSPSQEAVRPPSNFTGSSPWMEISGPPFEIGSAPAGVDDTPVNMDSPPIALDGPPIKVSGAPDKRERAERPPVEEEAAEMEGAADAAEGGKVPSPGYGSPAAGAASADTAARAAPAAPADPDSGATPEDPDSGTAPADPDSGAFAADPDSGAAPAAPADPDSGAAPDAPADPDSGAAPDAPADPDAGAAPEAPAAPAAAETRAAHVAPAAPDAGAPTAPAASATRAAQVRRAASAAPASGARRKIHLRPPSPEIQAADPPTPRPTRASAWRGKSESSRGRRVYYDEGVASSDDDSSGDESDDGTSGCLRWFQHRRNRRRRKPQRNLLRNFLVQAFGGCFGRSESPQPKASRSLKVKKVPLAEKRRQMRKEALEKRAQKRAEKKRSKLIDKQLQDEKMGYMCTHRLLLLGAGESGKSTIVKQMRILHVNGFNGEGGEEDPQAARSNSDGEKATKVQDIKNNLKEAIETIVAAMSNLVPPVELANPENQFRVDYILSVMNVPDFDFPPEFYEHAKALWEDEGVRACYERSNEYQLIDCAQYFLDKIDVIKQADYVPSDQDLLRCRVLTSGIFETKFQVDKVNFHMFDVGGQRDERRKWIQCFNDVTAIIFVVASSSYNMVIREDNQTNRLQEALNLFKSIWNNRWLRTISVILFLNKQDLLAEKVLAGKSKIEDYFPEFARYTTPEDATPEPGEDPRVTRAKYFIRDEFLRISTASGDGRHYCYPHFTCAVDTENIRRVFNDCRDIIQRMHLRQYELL
UniProt P22570, sequence (P22570 whole entry, looked up): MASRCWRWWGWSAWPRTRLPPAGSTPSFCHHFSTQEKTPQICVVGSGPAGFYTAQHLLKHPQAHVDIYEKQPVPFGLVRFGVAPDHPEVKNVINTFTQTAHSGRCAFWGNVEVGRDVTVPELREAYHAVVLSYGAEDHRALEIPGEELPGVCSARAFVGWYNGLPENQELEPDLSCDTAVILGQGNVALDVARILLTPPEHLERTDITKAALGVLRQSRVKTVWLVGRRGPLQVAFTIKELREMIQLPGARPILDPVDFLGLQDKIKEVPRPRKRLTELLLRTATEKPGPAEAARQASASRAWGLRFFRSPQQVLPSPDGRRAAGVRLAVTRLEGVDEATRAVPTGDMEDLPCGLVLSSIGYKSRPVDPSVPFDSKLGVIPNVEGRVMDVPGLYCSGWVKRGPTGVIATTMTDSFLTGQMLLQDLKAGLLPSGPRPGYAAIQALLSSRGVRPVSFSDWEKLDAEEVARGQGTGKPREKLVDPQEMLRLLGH
UniProt Q53GQ0, sequence (Q53GQ0 whole entry, looked up): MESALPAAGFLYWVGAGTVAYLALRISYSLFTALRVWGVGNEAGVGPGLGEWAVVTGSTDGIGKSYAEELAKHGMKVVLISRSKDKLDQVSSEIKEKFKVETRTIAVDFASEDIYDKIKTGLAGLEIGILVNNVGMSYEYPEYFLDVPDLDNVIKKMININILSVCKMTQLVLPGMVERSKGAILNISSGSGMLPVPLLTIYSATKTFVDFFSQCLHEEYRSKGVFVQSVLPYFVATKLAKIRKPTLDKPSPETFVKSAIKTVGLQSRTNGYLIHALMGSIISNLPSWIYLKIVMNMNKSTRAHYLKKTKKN
UniProt P14324, sequence (P14324 whole entry, looked up): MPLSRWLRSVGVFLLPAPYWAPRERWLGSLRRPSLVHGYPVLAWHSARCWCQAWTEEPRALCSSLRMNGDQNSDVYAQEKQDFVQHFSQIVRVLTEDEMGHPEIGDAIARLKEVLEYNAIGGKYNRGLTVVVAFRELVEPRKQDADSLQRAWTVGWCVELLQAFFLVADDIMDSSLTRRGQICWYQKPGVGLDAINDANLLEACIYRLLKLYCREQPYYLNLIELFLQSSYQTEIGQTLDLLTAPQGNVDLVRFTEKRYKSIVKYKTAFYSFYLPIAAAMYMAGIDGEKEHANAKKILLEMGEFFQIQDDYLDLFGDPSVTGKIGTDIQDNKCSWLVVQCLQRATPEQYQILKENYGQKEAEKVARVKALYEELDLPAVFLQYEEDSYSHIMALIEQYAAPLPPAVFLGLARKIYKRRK
UniProt Q8WXD5, sequence (Q8WXD5 whole entry, looked up): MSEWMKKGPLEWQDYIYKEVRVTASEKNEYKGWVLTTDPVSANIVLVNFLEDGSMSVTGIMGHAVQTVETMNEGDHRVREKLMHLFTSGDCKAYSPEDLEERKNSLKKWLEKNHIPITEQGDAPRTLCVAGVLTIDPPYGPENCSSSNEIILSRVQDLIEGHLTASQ
UniProt P52597, sequence (P52597 whole entry, looked up): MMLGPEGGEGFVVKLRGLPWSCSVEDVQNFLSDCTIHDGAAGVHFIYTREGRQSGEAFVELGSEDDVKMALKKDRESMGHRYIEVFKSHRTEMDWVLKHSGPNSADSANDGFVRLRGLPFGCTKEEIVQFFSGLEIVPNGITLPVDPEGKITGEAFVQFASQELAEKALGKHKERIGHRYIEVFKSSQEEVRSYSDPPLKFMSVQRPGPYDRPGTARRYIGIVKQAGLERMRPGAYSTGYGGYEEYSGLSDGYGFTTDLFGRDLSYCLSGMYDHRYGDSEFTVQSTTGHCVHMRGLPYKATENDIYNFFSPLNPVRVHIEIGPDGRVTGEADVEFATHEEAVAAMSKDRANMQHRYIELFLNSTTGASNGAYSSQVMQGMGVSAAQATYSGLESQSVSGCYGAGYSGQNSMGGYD
UniProt P69905, sequence (P69905 whole entry, looked up): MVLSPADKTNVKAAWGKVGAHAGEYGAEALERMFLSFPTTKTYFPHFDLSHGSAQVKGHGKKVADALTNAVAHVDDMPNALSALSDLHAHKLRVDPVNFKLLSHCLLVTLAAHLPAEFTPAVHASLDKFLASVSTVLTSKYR
UniProt P52657, sequence (P52657 whole entry, looked up): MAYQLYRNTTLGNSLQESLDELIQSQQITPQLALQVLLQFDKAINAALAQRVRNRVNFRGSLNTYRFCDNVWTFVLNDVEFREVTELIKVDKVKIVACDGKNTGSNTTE

log2 fold change, inactive:
HSD17B12 (UniProt Q53GQ0) -0.006, HNRNPF (UniProt P52597) 0.106, GALNT2 (UniProt Q10471) 0, IFT80 isoform 3 (UniProt Q9P2H3) -0.042, GEMIN6 (UniProt Q8WXD5) 0.073, FDPS (UniProt P14324) 0.034, GNAS (UniProt Q5JWF2) 0.034, GOPC (UniProt Q9HD26) 0.094, FDXR isoform 7 (UniProt P22570) 0.02, HECTD1 (UniProt Q9ULT8) -0.04, GLUL (UniProt P15104) -0.04

compound: CCCS(=O)(=O)Nc1ccc(F)c(C(=O)c2c[nH]c3ncc(Cl)cc23)c1F; test: as above
In short: as §1

log2 fold change, inactive:
HADHB (UniProt P55084) -0.042, GDPD1 (UniProt Q8N9F7) -0.081, HBZ (UniProt P02008) -0.006, FNTA (UniProt P49354) -0.047, FUBP3 (UniProt Q96I24) 0.018, FAM91A1 (UniProt Q658Y4) 0.051, GTF3C4 (UniProt Q9UKN8) 0.045, HSPA8 (UniProt E9PK54) 0.026, GNPAT (UniProt O15228) 0.045, GTF2A2 (UniProt P52657) -0.017, HBA1 (UniProt P69905) 0.037, GDI1 (UniProt P31150) -0.008, HMOX2 (UniProt P30519) 0.012, HMGN2 (UniProt P05204) -0.058, GYG1 (UniProt P46976) 0.046, FKBP3 (UniProt Q00688) -0.041, HEATR5B (UniProt Q9P2D3) -0.014, FKBP4 (UniProt Q02790) 0.06, H2AFX (UniProt P16104) 0.329, GUSB (UniProt P08236) 0.03, HDAC6 (UniProt Q9UBN7) -0.018, FBXO42 (UniProt Q6P3S6) 0.083, HP1BP3 (UniProt Q5SSJ5) 0.018, GEMIN5 (UniProt Q8TEQ6) 0.093, HSD17B12 (UniProt Q53GQ0) -0.01, HNRNPF (UniProt P52597) 0.101, GALNT2 (UniProt Q10471) 0.04, IFT80 isoform 3 (UniProt Q9P2H3) 0.039, GEMIN6 (UniProt Q8WXD5) -0.001, FDPS (UniProt P14324) -0.001, GNAS (UniProt Q5JWF2) -0.027, GOPC (UniProt Q9HD26) -0.128, FDXR isoform 7 (UniProt P22570) 0.024, HECTD1 (UniProt Q9ULT8) 0.126, GLUL (UniProt P15104) -0.084
